Results from PubChem BioAssay AID1159580 (chemical genetic matrix, 2015).
Hit rate of the full screen: of about 5,500 compounds, about 2,000 (36%) were called active. Inconclusive results (about 18%) are left out. No stated cut-off is given here; in the data, active means normalized growth mostly below about 0.91 (no sharp cut-off); inconclusive means no clear call, values can overlap the other calls; inactive means mostly above about 0.92. The list shows a part of the results.

Test: chemical genetic growth profiling, strain panel (AID 1159580);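 further: tested at 20 µM; growth read once vehicle control cultures reached saturation at 30 °C; 1 = growth at the plate median or of vehicle wells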
Settings: growth OD
[1] = S. cerevisiae deletion strains, locus YDL101C, strain DUN1, stronger effect = lower value
[2] = S. cerevisiae deletion strains, locus YHR030C, strain SLT2, stronger effect = lower value

Measured: normalized growth

Cc1ccc(OCc2nnc(SCC(=O)c3ccc(F)cc3)n2-c2ccccc2)c2c1CCC2
inactive: S. cerevisiae deletion strains, locus YAL013W, strain DEP1, stronger effect = lower value 0.982 | S. cerevisiae deletion strains, locus YBR229C, strain ROT2, stronger effect = lower value 0.987 | [1] 0.961 | S. cerevisiae deletion strains, locus YDL134C, strain PPH21, stronger effect = lower value 0.982 | S. cerevisiae deletion strains, locus YDR150W, strain NUM1, stronger effect = lower value 0.972 | S. cerevisiae deletion strains, locus YEL061C, strain CIN8, stronger effect = lower value 0.982 | S. cerevisiae deletion strains, locus YGR078C, strain PAC10, stronger effect = lower value 0.966 | S. cerevisiae deletion strains, locus YGR229C, strain SMI1, stronger effect = lower value 0.984 | [2] 0.964 | S. cerevisiae deletion strains, locus YHR087W, strain rtc3, stronger effect = lower value 0.957 | S. cerevisiae deletion strains, locus YJL187C, strain SWE1, stronger effect = lower value 0.983 | S. cerevisiae deletion strains, locus YJR043C, strain POL32, stronger effect = lower value 0.969 | S. cerevisiae deletion strains, locus YJR075W, strain HOC1, stronger effect = lower value 0.986 | S. cerevisiae deletion strains, locus YLR039C, strain RIC1, stronger effect = lower value 0.968 | S. cerevisiae deletion strains, locus YLR058C, strain SHM2 (second series), stronger effect = lower value 0.978 | S. cerevisiae deletion strains, locus YLR085C, strain ARP6, stronger effect = lower value 0.957 | S. cerevisiae deletion strains, locus YLR262C, strain YPT6, stronger effect = lower value 0.961 | S. cerevisiae deletion strains, locus YML094W, strain GIM5, stronger effect = lower value 0.947 | S. cerevisiae deletion strains, locus YMR219W, strain ESC1, stronger effect = lower value 0.99 | S. cerevisiae deletion strains, locus YMR263W, strain SAP30, stronger effect = lower value 0.982 | S. cerevisiae deletion strains, locus YMR307W, strain GAS1, stronger effect = lower value 1.01 | S. cerevisiae deletion strains, locus YNL128W, strain TEP1, stronger effect = lower value 0.992 | S. cerevisiae deletion strains, locus YNL153C, strain GIM3, stronger effect = lower value 0.989 | S. cerevisiae deletion strains, locus YNL298W, strain CLA4 (second series), stronger effect = lower value 0.972 | S. cerevisiae deletion strains, locus YNL322C, strain KRE1, stronger effect = lower value 0.993 | S. cerevisiae deletion strains, locus YNR030W, strain Alg12, stronger effect = lower value 0.98 | S. cerevisiae deletion strains, locus YOL006C, strain TOP1, stronger effect = lower value 0.963 | S. cerevisiae deletion strains, locus YPL055C, strain LGE1, stronger effect = lower value 0.956 | S. cerevisiae deletion strains, locus YPL241C, strain CIN2, stronger effect = lower value 1.04 | S. cerevisiae deletion strains, locus YPR135W, strain CTF4, stronger effect = lower value 0.867 | S. cerevisiae strains, strain wild type, stronger effect = lower value 0.971

Cc1ccc(OCc2n[nH]c(=S)n2Cc2ccccc2)c2c1CCC2
active: S. cerevisiae deletion strains, locus YER123W, strain YCK3, stronger effect = lower value 0.609 | S. cerevisiae deletion strains, locus YFR019W, strain FAB1, stronger effect = lower value 0.68 | [2] 0.283 | S. cerevisiae deletion strains, locus YHR082C, strain KSP1, stronger effect = lower value 0.53 | S. cerevisiae deletion strains, locus YKL048C, strain ELM1, stronger effect = lower value 0.782 | S. cerevisiae deletion strains, locus YKL101W, strain HSL1, stronger effect = lower value 0.722 | S. cerevisiae deletion strains, locus YLR113W, strain HOG1, stronger effect = lower value 0.698 | S. cerevisiae deletion strains, locus YNL307C, strain MCK1 (second series), stronger effect = lower value 0.621 | S. cerevisiae deletion strains, locus YPL153C, strain RAD53, stronger effect = lower value 0.609 | S. cerevisiae deletion strains, locus YPL256C, strain CLN2, stronger effect = lower value 0.655
inactive: S. cerevisiae deletion strains, locus YAR019C, strain CDC15, stronger effect = lower value 0.987 | S. cerevisiae deletion strains, locus YBL105C, strain PKC1, stronger effect = lower value 0.988 | S. cerevisiae deletion strains, locus YBR135W, strain CKS1, stronger effect = lower value 0.982 | S. cerevisiae deletion strains, locus YBR136W, strain MEC1, stronger effect = lower value 0.98 | S. cerevisiae deletion strains, locus YBR160W, strain CDC28, stronger effect = lower value 0.985 | S. cerevisiae deletion strains, locus YDL017W, strain CDC7, stronger effect = lower value 0.987 | S. cerevisiae deletion strains, locus YDL028C, strain MPS1, stronger effect = lower value 0.975 | [1] 0.994 | S. cerevisiae deletion strains, locus YDL108W, strain KIN28, stronger effect = lower value 0.973 | S. cerevisiae deletion strains, locus YDL132W, strain cdc53, stronger effect = lower value 0.99 | S. cerevisiae deletion strains, locus YDL214C, strain PRR2, stronger effect = lower value 0.823 | S. cerevisiae deletion strains, locus YDR052C, strain DBF4, stronger effect = lower value 0.995 | S. cerevisiae deletion strains, locus YDR054C, strain cdc34, stronger effect = lower value 0.988 | S. cerevisiae deletion strains, locus YDR226W, strain ADK1, stronger effect = lower value 0.988 | S. cerevisiae deletion strains, locus YDR477W, strain SNF1, stronger effect = lower value 0.817 | S. cerevisiae deletion strains, locus YER133W, strain GLC7, stronger effect = lower value 0.841 | S. cerevisiae deletion strains, locus YFL009W, strain cdc4, stronger effect = lower value 0.984 | S. cerevisiae deletion strains, locus YFL029C, strain CAK1, stronger effect = lower value 0.992 | S. cerevisiae deletion strains, locus YFR003C, strain YPI1, stronger effect = lower value 0.985 | S. cerevisiae deletion strains, locus YFR028C, strain CDC14, stronger effect = lower value 0.984 | S. cerevisiae deletion strains, locus YGR040W, strain KSS1, stronger effect = lower value 0.801 | S. cerevisiae deletion strains, locus YGR052W, strain FMP48, stronger effect = lower value 0.647 | S. cerevisiae deletion strains, locus YGR092W, strain DBF2, stronger effect = lower value 0.495 | S. cerevisiae deletion strains, locus YHR079C, strain IRE1, stronger effect = lower value 0.619 | S. cerevisiae deletion strains, locus YHR205W, strain SCH9, stronger effect = lower value 0.908 | S. cerevisiae deletion strains, locus YIL147C, strain SLN1, stronger effect = lower value 0.967 | S. cerevisiae deletion strains, locus YJL095W, strain BCK1, stronger effect = lower value 0.656 | S. cerevisiae deletion strains, locus YJL128C, strain PBS2, stronger effect = lower value 0.955 | S. cerevisiae deletion strains, locus YJL157C, strain FAR1, stronger effect = lower value 0.803 | S. cerevisiae deletion strains, locus YJR016C, strain ILV3, stronger effect = lower value 0.986 | S. cerevisiae deletion strains, locus YJR066W, strain TOR1 (second series), stronger effect = lower value 0.797 | S. cerevisiae deletion strains, locus YJR066W, strain TOR1, stronger effect = lower value 0.73 | S. cerevisiae deletion strains, locus YKL067W, strain YNK1, stronger effect = lower value 0.838 | S. cerevisiae deletion strains, locus YKL193C, strain SDS22, stronger effect = lower value 0.988 | S. cerevisiae deletion strains, locus YKL203C, strain TOR2, stronger effect = lower value 0.829 | S. cerevisiae deletion strains, locus YLR133W, strain CKI1, stronger effect = lower value 0.793 | S. cerevisiae deletion strains, locus YLR403W, strain SFP1, stronger effect = lower value 0.84 | S. cerevisiae deletion strains, locus YML070W, strain DAK1, stronger effect = lower value 0.752 | S. cerevisiae deletion strains, locus YMR001C, strain CDC5, stronger effect = lower value 0.984 | S. cerevisiae deletion strains, locus YMR205C, strain PFK2 (second series), stronger effect = lower value 0.847 | S. cerevisiae deletion strains, locus YMR277W, strain FCP1, stronger effect = lower value 0.986 | S. cerevisiae deletion strains, locus YNL006W, strain LST8, stronger effect = lower value 0.998 | S. cerevisiae deletion strains, locus YNL020C, strain ARK1, stronger effect = lower value 0.713 | S. cerevisiae deletion strains, locus YNL161W, strain CBK1, stronger effect = lower value 0.99 | S. cerevisiae deletion strains, locus YNL183C, strain NPR1, stronger effect = lower value 0.628 | S. cerevisiae deletion strains, locus YNL207W, strain RIO2, stronger effect = lower value 0.988 | S. cerevisiae deletion strains, locus YNL222W, strain SSU72, stronger effect = lower value 0.986 | S. cerevisiae deletion strains, locus YOL078W, strain AVO1, stronger effect = lower value 0.985 | S. cerevisiae deletion strains, locus YOL136C, strain PFK27, stronger effect = lower value 0.785 | S. cerevisiae deletion strains, locus YOR061W, strain CKA2, stronger effect = lower value 0.751 | S. cerevisiae deletion strains, locus YOR119C, strain RIO1, stronger effect = lower value 0.883 | S. cerevisiae deletion strains, locus YOR231W, strain MKK1, stronger effect = lower value 0.677 | S. cerevisiae deletion strains, locus YOR329C, strain SCD5, stronger effect = lower value 0.988 | S. cerevisiae deletion strains, locus YPL031C, strain PHO85, stronger effect = lower value 0.746 | S. cerevisiae deletion strains, locus YPL204W, strain HRR25, stronger effect = lower value 0.723 | S. cerevisiae deletion strains, locus YPL209C, strain IPL1, stronger effect = lower value 0.984 | S. cerevisiae deletion strains, locus YPR025C, strain CCL1, stronger effect = lower value 0.989 | S. cerevisiae deletion strains, locus YPR106W, strain ISR1, stronger effect = lower value 0.992 | S. cerevisiae deletion strains, locus YPR111W, strain DBF20, stronger effect = lower value 0.99 | S. cerevisiae deletion strains, strain NNK1, stronger effect = lower value 1 | S. cerevisiae deletion strains, strain TSCII, stronger effect = lower value 0.991
